Test [1] is described as follows: qHTS assay to identify small molecule agonists of the vitamin D receptor (VDR) signaling pathway - cell viability counter screen (AID 743224). Note: series mostly up to about 63 µM; nearly all actives have a fitted effect of over 50% in size. An outline of the steps: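 VDR-bla cell line, quantitative HTS format; 16 h compound incubation (37C, 5% CO2); ATP-based CellTiter-Glo luminescence measured in the reporter assay wells.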
Test [2] is described as follows: qHTS assay to identify small molecule agonists of the NFkB signaling pathway (AID 1159509; active = well fitted curve in the direction sought with a large enough effect in the signal ratio in the repeat runs, not every such curve was filed as active; the % refers to the signal ratio; note: series mostly up to about 61 µM). An outline of the steps: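 NFkB-bla ME-180 cells carry a beta-lactamase reporter under an NF-kB response element. They were plated overnight, then exposed to compounds for 5 h at 37 C. Read-out is LiveBLAzer FRET after 1.5 hr at room temperature (405 nm excitation; 460/530 nm emission).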

Test [3] can be described thus: qHTS assay to identify small molecule agonists of the NFkB signaling pathway - cell viability counter screen (AID 1159515; calls by dose curve; note: series mostly up to about 61 µM; nearly all actives have a fitted effect of over 55% in size). An outline of the steps: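 Viability in NFkB-bla ME-180 cells was measured by CellTiter-Glo luminescence, 30 min room temperature, in wells already treated 5 hr with compounds and read for reporter FRET.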
Test [4] is described as follows: qHTS assay to identify small molecule agonists of the endoplasmic reticulum stress response signaling pathway (AID 1159516; active = well fitted activation curve with a large enough effect in the signal ratio in the repeat runs, not every such curve was filed as active; the % refers to the signal ratio). The method in brief:
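ER stress element reporter (bla) in HeLa. 1,500 cells/well, overnight attachment; 5 hr compound; 2 hr RT substrate; dual-emission fluorescence.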
(In general: Quantitative high-throughput screening tests each substance at several concentrations.)

The nature of test [5]: qHTS assay to identify small molecule agonists of the endoplasmic reticulum stress response signaling pathway - cell viability counter screen (AID 1159517; calls by dose curve;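 note: HeLa cells carrying an ER stress response element beta-lactamase reporter; series mostly up to about 61 µM; nearly all actives have a fitted effect of over 50% in size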). An outline of the steps:
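HeLa cells carrying an ESRE-driven beta-lactamase reporter receive compound for 5 hr at 37 C. Cell viability is then gauged with CellTiter-Glo by luminescence, 30 min at room temperature.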

Test [6] can be described thus: qHTS assay to identify small molecule antagonists of the retinoid-related orphan receptor gamma (ROR-gamma) signaling pathway - cell viability counter screen (AID 1159520). Note: nearly all actives have a fitted effect of over 50% in size. An outline of the steps:
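Cytotoxicity was read from cellular ATP (CellTiter-Glo luminescence) after 16 hr at 37 C with 1 uM doxycycline induction. The inducer was added 2 hr after compound transfer to Tet-on ROR gamma CHO cells.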

Test [7] concerns the target Nuclear receptor ROR-gamma (Homo sapiens) (UniProt P51449). Description: qHTS assay to identify small molecule antagonists of the retinoid-related orphan receptor gamma (ROR-gamma) signaling pathway (AID 1159521;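 note: CHO cells with doxycycline inducible ROR-gamma driving an RORE luciferase reporter; top concentration of the series differs between compounds; nearly all actives have a fitted effect of over 50% in size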). The method in brief:
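CHO Tet-on RORγ, RORE-luc reporter. Cpd 2 h pre-incubation, then dox hyclate 1 uM final, 16 h, 37 C/5% CO2. ONE-Glo luminescence; decrease = antagonist.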

A short description of test [8]: qHTS assay to identify small molecule agonists of the AP-1 signaling pathway - cell viability counter screen (AID 1159525; calls by dose curve; note: nearly all actives have a fitted effect of over 55% in size). The method in brief: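 Luminescent ATP readout (Cell Titer Glo, 30 min RT), normalised to DMSO and tetra n-octyl ammonium bromide controls. Cells were ME-180 AP-1-bla in 0.5% dialyzed FBS Opti-MEM, with a 5 h, 37 °C compound exposure.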
A short description of test [9]: qHTS assay to identify small molecule agonists of the AP-1 signaling pathway (AID 1159526; calls by dose curve).
For test [10], the target named is Retinoic acid receptor RXR-alpha (Homo sapiens) (UniProt P19793). Description: qHTS assay to identify small molecule agonists of the RXR signaling pathway (AID 1159527; calls by dose curve; note: nearly all actives have a fitted effect of over 35% in size). An outline of the steps:
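Read-out: beta-lactamase FRET ratio (405 nm excitation, 460 and 530 nm emission) after 2 hr substrate loading at room temperature. Cells were RXR-alpha-UAS-bla HEK 293T treated with compounds for 16 hr in 2% charcoal-stripped FBS medium.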

The nature of test [11]: qHTS assay to identify small molecule agonists of the RXR signaling pathway - cell viability counter screen (AID 1159529). An outline of the steps:
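HEK 293T RXRa-bla cells, 2% CS-FBS; 5 h settle; cpd 16 h 37 C, 5% CO2; CellTiter-Glo 30 min RT, luminescence. Tetraoctyl ammonium bromide as positive control.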

Test [12] in a line: qHTS assay to identify small molecule antagonists of the retinoid acid receptor (RAR) signaling pathway - cell viability counter screen (AID 1159551). Note: nearly all actives have a fitted effect of over 35% in size. An outline of the steps: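 Following overnight attachment, C3RL4 reporter cells received DMSO-dissolved compounds and then retinol (1 uM final). Six hours later at 37 C, ATP content was measured by CellTiter-Glo luminescence.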

Test [13] in a line: qHTS assay to identify small molecule antagonists of the retinoic acid receptor (RAR) signaling pathway (AID 1159552; note: nearly all actives have a fitted effect of over 50% in size). The method in brief:
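Cells of the C3RL4 line were seeded, incubated overnight, then dosed with compounds in DMSO followed immediately by retinol (1 uM final). Six hours later luciferase detection reagent went in; signal was measured after 30 min at RT.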

Test [14] in a line: qHTS assay to identify small molecule agonists of the retinoic acid receptor (RAR) signaling pathway (AID 1159553). Note: potency is the fitted concentration of half-maximal effect. An outline of the steps:
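Cell line C3RL4, RARE luciferase reporter. Treatment: compounds in DMSO, 6 hr, 37 C, 5% CO2, after overnight plating. Detection: luminescence, 30 min RT after reagent.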

The nature of test [15]: qHTS assay to identify small molecule antagonists of the vitamin D receptor (VDR) signaling pathway - cell viability counter screen (AID 743225). Note: nearly all actives have a fitted effect of over 50% in size. The method in brief:
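Read-out: CellTiter-Glo luminescence measured 30 min after reagent addition at room temperature. Cells were VDR-bla HEK 293T exposed 16 h at 37C, 5% CO2, to compound with 3 nM final calcitriol agonist.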

Test [16] in a line: qHTS assay to identify small molecule agonists of the estrogen related receptor (ERR) signaling pathway (AID 1224820). An outline of the steps:
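ERR reporter cell line (from NTP), 2,000 cells/well, incubated 6 h before compound addition, then 18 h at 37 C. Luminescence measured 30 min after One-Glo reagent at room temperature.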

The nature of test [17]: qHTS assay to identify small molecule antagonists of the estrogen related receptor signaling pathway with the pleiotropic PPARgamma coactivator (PGC) cell viability counter screen (AID 1224822; note: series mostly up to about 46 µM). The method in brief: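 qHTS format, DMSO compound stocks pin-transferred onto PGC/ERR cells 6 h after plating; 17.5 h exposure at 37 C, then CellTiter-Fluor fluorescence.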
The nature of test [18]: qHTS assay to identify small molecule antagonists of the estrogen related receptor (ERR) signaling pathway - cell viability counter screen (AID 1224818). Note: series mostly up to about 46 µM. The method in brief: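 Here, ERR cells are plated at 2,000 cells per well, allowed 6 h to attach, and treated with compounds in DMSO for 17.5 h at 37 C. CellTiter-Fluor is then added and fluorescence read after 30 min.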

“And” between values parts separate entries of the source, which are not always exact repeats. Equal entries are not always repeated. Inconclusive results are not listed. The source made the active and inactive calls. Unless noted, calls come from the whole dose curve; as a rule, active = well fitted curve in the direction sought with a large enough effect in the repeat runs; inconclusive = weak or mixed curves; inactive = no such curve, though single readings can be large; an effect the other way counts as inactive or inconclusive.

Chain of Retinoic acid receptor RXR-alpha (Homo sapiens) (P19793 whole entry, looked up): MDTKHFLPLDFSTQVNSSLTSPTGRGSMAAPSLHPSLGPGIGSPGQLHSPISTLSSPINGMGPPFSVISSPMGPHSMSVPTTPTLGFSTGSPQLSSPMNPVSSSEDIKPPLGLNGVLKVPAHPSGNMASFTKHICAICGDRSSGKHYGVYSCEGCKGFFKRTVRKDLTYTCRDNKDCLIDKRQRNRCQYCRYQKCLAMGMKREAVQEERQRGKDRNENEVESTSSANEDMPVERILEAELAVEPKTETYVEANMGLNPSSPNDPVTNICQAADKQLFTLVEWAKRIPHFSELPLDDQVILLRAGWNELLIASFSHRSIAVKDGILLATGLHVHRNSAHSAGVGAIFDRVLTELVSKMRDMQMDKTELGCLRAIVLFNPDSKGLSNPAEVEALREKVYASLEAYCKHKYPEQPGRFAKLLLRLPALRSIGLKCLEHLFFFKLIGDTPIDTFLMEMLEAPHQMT

For `CCCCC(CC)COC(=O)/C=C\C(=O)OCC(CC)CCCC` (stereo not drawn), the Potency result in test [1], in test [5], in test [6], in test [7], in test [8] and in test [9] was “inactive” throughout. The Potency entry in [10], in test [11], in test [12], in test [13] and in [14] was “inactive” throughout. The molecule was called inactive in test [2], in [3] and in test [4].
In the case of `O=[N+]([O-])C(CO)(CO)CO`, the Potency entry in test [1], in test [15], in test [5], in [6], in test [7] and in test [8] was “inactive” throughout. For the same molecule, the Potency entry in test [9], in test [10], in test [11], in test [12], in [13] and in [14] was “inactive” in each case. The outcome in test [2], in [3] and in [4] was inactive.
Consider `C=CC(=O)OCCCCCCCC(C)C`, for which the Potency result in test [1], in [15], in test [5], in test [6], in test [7] and in test [8] was “inactive” each time. The Potency result in test [9], in test [10], in [11], in test [12], in [13] and in test [14] was “inactive” throughout. The molecule was classed as inactive in test [2], in [3] and in test [4].
On to `CCCCCCCCCC(=O)O`, for which the Potency result in test [1], in test [15], in test [5], in [6], in test [7] and in [8] was “inactive” in each case. In addition, the Potency entry in [9], in test [11], in [12], in test [13] and in test [14] was “inactive” throughout. Moreover, the result in [2], in test [3] and in test [4] was inactive.
For the molecule `CC1=C(/C=C/C(C)=C/C=C/C(C)=C/CO)C(C)(C)CCC1`, the Potency result in test [1], in [15], in test [5], in [6], in test [8] and in test [9] was “inactive” in each case. Further, the Potency entry in [11], in test [12] and in test [13] was “inactive” in each case. The molecule was classed as inactive in test [2], in test [3] and in [4]. The Potency in test [14] is 13.9 µM (active) and 32.3 µM (active).
For `CS(=O)(=O)Nc1ccc([N+](=O)[O-])cc1Oc1ccccc1`, the Potency result in test [1], in test [15], in [5], in test [6], in [8] and in test [9] was “inactive” in each case. Moreover, the Potency entry in [10], in test [11], in [12] and in [16] was “inactive” in each case. The molecule was called inactive in test [2], in [3], in test [4] and in test [17].
In the case of `O=S(=O)(O)CCS`, the Potency entry in test [1], in test [5], in test [6], in test [7], in test [8] and in test [9] was “inactive” throughout. The Potency result in test [10], in test [11] and in test [12] was “inactive” throughout. Moreover, the result in test [2], in [3] and in test [4] was inactive.
For the molecule `Nc1cc(-c2ccncc2)c[nH]c1=O`, the Potency result in [1], in [5], in test [7], in [8], in [9] and in test [10] was “inactive” each time. The Potency result in test [11], in test [12], in test [13] and in test [14] was “inactive” in each case. For the same molecule, the molecule was classed as inactive in [2], in [3] and in test [4].
`CC(C)NCC(O)COc1cccc2ccccc12` (stereo not drawn): the Potency entry in test [1], in test [15], in test [5], in test [6], in test [7] and in test [8] was “inactive” in each case. Further, the Potency entry in test [10], in test [11], in test [12], in test [13] and in test [14] was “inactive” in each case. For the same molecule, the call in [2], in test [3], in test [4], in test [18] and in test [17] was inactive.
In the case of `OCCOCCOCCOCCO`, the Potency entry in [1], in test [5], in test [6], in test [7], in test [8] and in test [9] was “inactive” in each case. Further, the Potency entry in test [10], in test [11] and in [12] was “inactive” in each case. The molecule was called inactive in test [2], in [3] and in [4].

For the origin of these results see PubChem BioAssay (Tox21).
